Records with an inconclusive call do not appear. A call without a number means that no potency is given here. Calls of active or inactive are those of the source. Calls come from the whole dose curve; as a rule, active = well fitted curve in the direction sought with a large enough effect in the repeat runs; inconclusive = weak or mixed curves; inactive = no such curve, though single readings can be large; an effect the other way counts as inactive or inconclusive.
Assay: qHTS RealTime-Glo MT Cell Viability Assay in HepG2 cells - 8 hour (AID 1224873); note: nearly all actives have a fitted effect of over 55% in size
Conditions: RealTime-Glo luminescence; series mostly up to 76.8 µM
How it was run: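 HepG2 cells mixed with RealTime-Glo MT reagents (NanoLuc plus cell-permeant prosubstrate) were seeded at 600 cells/well, incubated 5 h at 37 C/5% CO2, then pinned with compounds in DMSO; nonlytic luminescence tracked viability during 40 h treatment.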
In the case of CCC(O)CO (stereo not drawn), the Potency was “inactive”.
With Nc1cc([N+](=O)[O-])cc(Cl)c1O the Potency was “inactive”.
With O=C(Nc1ccc([N+](=O)[O-])cc1)Nc1ccc([N+](=O)[O-])cc1 (tested in a mixture with another compound) the Potency was “inactive”.
With c1ccc(-c2nc3ccccc3[nH]2)cc1 the Potency was “inactive”.
In the case of CC/C=C\C/C=C\C/C=C\CCCCCCCC(=O)OC, the Potency was “inactive”.
With C=CC(=O)OCCOC1C2CCC1C1CC=CC12 (stereo not drawn) the viability change, negative = cytotoxic was 0.124% [at 15.8 µM] (inactive).
For Cc1ccc(N=Nc2c(O)ccc3ccccc23)c(C)c1, the Potency was “inactive”.
In the case of O=c1cc[nH]cc1, the Potency was “inactive”.
With C/C=C/C(=O)OCC(C)C the Potency was “inactive”.
For CCCCCCCCCCCC(=O)Cl, the Potency was “inactive”.
In the case of C=C(C)CCO, the Potency was “inactive”.
In the case of [Cl][Eu]([Cl])[Cl], the Potency was “inactive”.
For CC(C)=NNC(N)=S, the Potency was “inactive”.
In the case of CCn1c2ccccc2c2ccccc21, the Potency was “inactive”.
With O=C1OCc2ccccc21 the Potency was “inactive”.
In the case of CCOC(=O)[C@H](O)[C@@H](O)C(=O)OCC, the Potency was “inactive”.
With O=C1OC(=O)c2cc(-c3ccc4c(c3)C(=O)OC4=O)ccc21 the Potency was “inactive”.
For CCOC=C(C(=O)OCC)C(=O)OCC, the Potency was “inactive”.
In the case of CC1=CC[C@@H](C(C)(C)O)CC1, the Potency was “inactive”.
For C=CC(C)(C)O, the Potency was “inactive”.
With CCOc1nc(F)cc2nc(S(=O)(=O)Nc3c(Cl)cccc3C(=O)OC)nn12 the Potency was “inactive”.
In the case of c1ccc2cc3c4ccccc4c4ccccc4c3cc2c1, the Potency was “inactive”.
With Cc1c(Cl)c(=O)oc2cc(O)ccc12 the Potency was “inactive”.
For C=C[Si](C)(C)Cl, the viability change, negative = cytotoxic was -15.7% [at 6.97 µM] (inactive).
In the case of CCCCCCCC/C=C\CCCCCCCC(=O)N(CCO)CCO, the Potency was “inactive”.
With CC(CC(C)(C)C)CC(C)(C)CC(C)(C)C (stereo not drawn) the Potency was “inactive”.
For CN1CCN(C)CC1, the Potency was “inactive”.
In the case of CCOC(=O)[C@H](C)O, the Potency was “inactive”.
In the case of CC(=O)CC(N)=O, the Potency was “inactive”.
For COCCC(=O)OC, the Potency was “inactive”.
For O=C(NCc1ncc(C(F)(F)F)cc1Cl)c1c(Cl)cccc1Cl, the Potency was “inactive”.
In the case of O=C1CCC/C=C\CCCCCCCCCC1, the Potency was “inactive”.
In the case of Cc1cccc(C)c1C, the Potency was “inactive”.
With NC(=O)C1CO1 (stereo not drawn) the Potency was “inactive”.
In the case of Nc1ccc(Cl)c([N+](=O)[O-])c1, the Potency was “inactive”.
In the case of C=C(C)C1CCC(C)CC1O (stereo not drawn), the Potency was “inactive”.

Assay: qHTS RealTime-Glo MT Cell Viability Assay in HEK293 cells - 40 hour (AID 1224874); note: nearly all actives have a fitted effect of over 50% in size; note: potency is the fitted concentration of half-maximal effect
Conditions: RealTime-Glo luminescence; max response: stronger effect = lower value
How it was run: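 HEK293 cells mixed with RealTime-Glo reagents (NanoLuc plus cell-permeant prosubstrate) at 600 cells/well, preincubated 5 h at 37 C/5% CO2, then given 23 nL compound in DMSO. Nonlytic luminescence from viable cells was read at 0, 8, 16, 24, 32 and 40 h.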
In the case of CCC(O)CO (stereo not drawn), the max response was -1.31% (inactive).
In the case of Nc1cc([N+](=O)[O-])cc(Cl)c1O, the max response was -6.05% (inactive).
In the case of O=C(Nc1ccc([N+](=O)[O-])cc1)Nc1ccc([N+](=O)[O-])cc1 (tested in a mixture with another compound), the Potency was 4.77 µM (active).
In the case of c1ccc(-c2nc3ccccc3[nH]2)cc1, the Potency was 21.9 µM (active).
For CC/C=C\C/C=C\C/C=C\CCCCCCCC(=O)OC, the max response was -12.1% (inactive).
For C=CC(=O)OCCOC1C2CCC1C1CC=CC12 (stereo not drawn), the max response was 6.38% (inactive).
In the case of Cc1ccc(N=Nc2c(O)ccc3ccccc23)c(C)c1, the max response was -8.3% (inactive).
In the case of CCCCCCCCCCCC(=O)Cl, the max response was 0.0053% (inactive).
With CC(C)=NNC(N)=S the max response was 3.34% (inactive).
With O=C1OCc2ccccc21 the max response was 15.2% (inactive).
For CCOC(=O)[C@H](O)[C@@H](O)C(=O)OCC, the max response was 5.68% (inactive).
For O=C1OC(=O)c2cc(-c3ccc4c(c3)C(=O)OC4=O)ccc21, the max response was 0.595% (inactive).
For CC1=CC[C@@H](C(C)(C)O)CC1, the max response was 4.47% (inactive).
In the case of C=CC(C)(C)O, the max response was 6.97% (inactive).
With CCOc1nc(F)cc2nc(S(=O)(=O)Nc3c(Cl)cccc3C(=O)OC)nn12 the max response was 9.81% (inactive).
For c1ccc2cc3c4ccccc4c4ccccc4c3cc2c1, the max response was -2.98% (inactive).
In the case of Cc1c(Cl)c(=O)oc2cc(O)ccc12, the Potency was 43.6 µM (active).
For C=C[Si](C)(C)Cl, the max response was -5.42% (inactive).
In the case of CCCCCCCC/C=C\CCCCCCCC(=O)N(CCO)CCO, the Potency was 43.5 µM (active).
With CN1CCN(C)CC1 the max response was 7.77% (inactive).
With CCOC(=O)[C@H](C)O the max response was 7.55% (inactive).
With CC(=O)CC(N)=O the max response was 14.8% (inactive).
In the case of CC(=O)[C@]1(O)Cc2c(O)c3c(c(O)c2[C@@H](O[C@H]2C[C@H](N)[C@H](O)[C@H](C)O2)C1)C(=O)c1ccccc1C3=O, the Potency was 0.0601 µM (active).
For COCCC(=O)OC, the max response was 1.08% (inactive).
In the case of O=C(NCc1ncc(C(F)(F)F)cc1Cl)c1c(Cl)cccc1Cl, the Potency was 19.5 µM (active).
For O=C1CCC/C=C\CCCCCCCCCC1, the max response was -5.39% (inactive).
In the case of NC(=O)C1CO1 (stereo not drawn), the max response was 3.16% (inactive).

From PubChem BioAssay (Tox21)
